The values below come from ChEMBL document CHEMBL3988442, “University of Dundee, Small-Polar-MMV Screening Library” (2021).

Holding throughout (design): scale not given: direction of the effect not stated beside the values
In assay [1] the target is Protein translocase subunit SecA (Escherichia coli (strain K12)) (UniProt P10408). The assay is described as follows: Assay to Identify E. coli SecA ATPase Inhibitors. The assay is classed as functional. The conditions noted are these: 30 µM.
For assay [2], the target named is T1, Ubiquitin-activating enzyme e1, putative (Leishmania donovani (strain BPK282A1)) (UniProt E9BSI1).
T1 sequence (whole entry): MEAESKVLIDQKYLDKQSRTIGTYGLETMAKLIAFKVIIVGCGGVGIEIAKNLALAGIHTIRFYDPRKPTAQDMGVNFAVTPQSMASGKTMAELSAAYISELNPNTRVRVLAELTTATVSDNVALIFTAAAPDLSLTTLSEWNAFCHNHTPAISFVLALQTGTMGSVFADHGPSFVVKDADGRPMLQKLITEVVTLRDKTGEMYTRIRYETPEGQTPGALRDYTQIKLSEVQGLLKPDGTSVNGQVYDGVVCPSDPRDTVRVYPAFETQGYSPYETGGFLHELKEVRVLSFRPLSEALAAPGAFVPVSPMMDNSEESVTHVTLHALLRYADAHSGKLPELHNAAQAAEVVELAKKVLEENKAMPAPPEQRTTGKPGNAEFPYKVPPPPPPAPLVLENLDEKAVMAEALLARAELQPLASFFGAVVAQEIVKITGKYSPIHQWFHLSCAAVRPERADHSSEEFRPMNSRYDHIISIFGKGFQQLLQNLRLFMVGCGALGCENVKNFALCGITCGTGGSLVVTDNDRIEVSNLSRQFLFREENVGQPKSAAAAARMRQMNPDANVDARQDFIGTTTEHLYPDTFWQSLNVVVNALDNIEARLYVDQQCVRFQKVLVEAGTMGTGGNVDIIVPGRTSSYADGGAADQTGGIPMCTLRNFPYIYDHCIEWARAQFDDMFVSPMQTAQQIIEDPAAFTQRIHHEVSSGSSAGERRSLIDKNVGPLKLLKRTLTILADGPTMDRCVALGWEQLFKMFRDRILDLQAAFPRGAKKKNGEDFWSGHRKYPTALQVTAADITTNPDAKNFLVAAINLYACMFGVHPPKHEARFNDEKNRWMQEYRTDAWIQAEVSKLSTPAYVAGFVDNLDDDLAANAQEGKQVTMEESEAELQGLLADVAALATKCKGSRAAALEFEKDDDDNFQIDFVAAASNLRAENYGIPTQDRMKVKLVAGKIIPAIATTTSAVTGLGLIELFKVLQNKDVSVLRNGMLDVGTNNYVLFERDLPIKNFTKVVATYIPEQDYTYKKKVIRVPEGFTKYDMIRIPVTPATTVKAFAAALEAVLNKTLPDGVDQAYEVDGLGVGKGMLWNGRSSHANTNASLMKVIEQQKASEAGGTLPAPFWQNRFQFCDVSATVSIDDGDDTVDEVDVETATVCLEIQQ
The assay is described as follows: Leishmania donovani Ubiquitin Activating Enzyme (LdE1). The class given is functional. The conditions noted are these: 30 µM.

In assay [3] the target is AMP-activated protein kinase, AMPK (Homo sapiens) (UniProt P54646+O43741+P54619+Q9UGJ0+Q9Y478+Q13131+Q9UGI9). The assay is described as follows: AMP-dependent Kinase enzyme assay. An in vitro enzyme assay that detects ADP turnover that is directly proportional to AMPK activity. This uses naive AMPK that is activated during the assay with MK-8722. The assay is classed as functional. The conditions noted are these: 30 µM.

Assay [4] has as its target Sialic acid-binding Ig-like lectin 9 (Homo sapiens) (UniProt Q9Y336). The assay is described as follows: Hs-Siglec9 ALPHAscreen SOP 20170721. The following applies: 10 µM. (In general: In Alpha technology, singlet oxygen from a donor bead excites a nearby acceptor bead.)
Assay [5] relates to Trypanosoma cruzi. As to the kind of experiment: Trypanosoma cruzi phosphomannomutase and mannose-1-phosphate guanylyltransferase assay. The following applies: 10 µM. The assay is classed as functional.
Assay [6] addresses T2, Arginase-2, mitochondrial (Homo sapiens) (UniProt P78540).
T2 sequence (whole entry): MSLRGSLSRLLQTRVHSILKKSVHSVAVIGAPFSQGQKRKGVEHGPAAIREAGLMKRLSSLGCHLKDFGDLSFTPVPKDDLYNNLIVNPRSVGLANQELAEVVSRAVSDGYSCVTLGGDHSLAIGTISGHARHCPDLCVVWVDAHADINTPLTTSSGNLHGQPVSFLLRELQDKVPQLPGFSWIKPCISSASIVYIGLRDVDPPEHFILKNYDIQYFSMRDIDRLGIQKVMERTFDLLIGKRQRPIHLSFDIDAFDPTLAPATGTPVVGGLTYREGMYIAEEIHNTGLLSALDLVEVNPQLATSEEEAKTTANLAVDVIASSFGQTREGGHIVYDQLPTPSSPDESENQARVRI
The assay is described as follows: in vitro enzyme assay to detect the production of urea directly proportional to the activity of Arginase II. Also: in the data most compounds retested in dose-response had high values. The class given is functional. The conditions noted are these: 33.3 µM.

The target in assay [7] is T3, Proteasome subunit beta (Trypanosoma cruzi) (UniProt O96673).
T3 sequence (whole entry): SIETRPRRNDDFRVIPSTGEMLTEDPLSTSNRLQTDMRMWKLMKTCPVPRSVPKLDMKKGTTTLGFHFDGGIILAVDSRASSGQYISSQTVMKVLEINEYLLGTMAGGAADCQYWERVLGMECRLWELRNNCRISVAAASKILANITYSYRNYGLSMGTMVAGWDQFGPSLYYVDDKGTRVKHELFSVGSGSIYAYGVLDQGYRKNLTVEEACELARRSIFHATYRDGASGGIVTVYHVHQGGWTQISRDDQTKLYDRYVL
The assay is described as follows: Trypanosoma cruzi proteasome chymotrypsin-like activity (TcProtChymo) assay. Also: in the data most compounds retested in dose-response had high values. The assay is classed as functional. The following applies: 9.37 µM.

The species entered for assay [8] is Homo sapiens. The assay is described as follows: To identify inhibition of the IFN signalling (Jak-Stat) pathway via expression of an eGFP reporter gene under the control of an IFN-stimulated response element (ISRE) containing MxA promoter. The class given is functional. The following applies: 30 µM. In general terms: In a reporter assay the amount or activity of a reporter protein is the signal.

Assay [9] concerns the target T4, Tyrosyl-tRNA synthetase, putative (Trypanosoma cruzi (strain CL Brener)) (UniProt Q4DSP6).
T4 sequence (whole entry): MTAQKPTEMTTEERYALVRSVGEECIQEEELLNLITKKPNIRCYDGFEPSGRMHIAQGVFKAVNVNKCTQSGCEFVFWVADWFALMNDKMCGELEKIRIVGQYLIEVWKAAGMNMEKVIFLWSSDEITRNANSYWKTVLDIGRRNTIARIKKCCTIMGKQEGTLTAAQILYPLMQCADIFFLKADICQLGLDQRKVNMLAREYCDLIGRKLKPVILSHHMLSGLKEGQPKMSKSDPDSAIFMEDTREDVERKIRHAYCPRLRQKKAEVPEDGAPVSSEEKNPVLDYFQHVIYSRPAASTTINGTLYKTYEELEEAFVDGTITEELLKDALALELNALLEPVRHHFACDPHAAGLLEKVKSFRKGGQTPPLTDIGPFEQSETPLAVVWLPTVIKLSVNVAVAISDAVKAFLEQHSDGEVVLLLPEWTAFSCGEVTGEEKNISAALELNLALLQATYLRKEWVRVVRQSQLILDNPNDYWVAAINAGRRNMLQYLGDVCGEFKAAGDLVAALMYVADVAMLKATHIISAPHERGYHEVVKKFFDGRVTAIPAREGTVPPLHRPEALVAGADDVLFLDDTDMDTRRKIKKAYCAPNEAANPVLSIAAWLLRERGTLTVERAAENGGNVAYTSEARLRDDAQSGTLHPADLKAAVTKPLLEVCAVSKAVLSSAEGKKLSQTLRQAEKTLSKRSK
As to the kind of experiment: Trypanosoma cruzi tyrosyl tRNA synthetase (TcYRS) _High Tyrosine SOP. Also: in the data most compounds retested in dose-response had high values. The following applies: 30 µM. The assay is classed as functional.

Assay [10] addresses T4, Tyrosyl-tRNA synthetase, putative (Trypanosoma cruzi (strain CL Brener)). The assay is described as follows: Trypanosoma cruzi tyrosyl tRNA synthetase (TcYRS) SOP. The class given is functional. The following applies: 30 µM.
The target in assay [11] is Chromo domain-containing protein 1 (Saccharomyces cerevisiae (strain ATCC 204508 / S288c) (Baker's yeast)) (UniProt P32657). The assay is described as follows: ScCHD-1 Enzyme Inhibition Assay. Also: in the data most compounds retested in dose-response had high values. The class given is functional. The conditions noted are these: 30 µM.
Sequence of Chromo domain-containing protein 1 (Saccharomyces cerevisiae (strain ATCC 204508 / S288c) (Baker's yeast)) (P32657 whole entry, the tested form may be a part): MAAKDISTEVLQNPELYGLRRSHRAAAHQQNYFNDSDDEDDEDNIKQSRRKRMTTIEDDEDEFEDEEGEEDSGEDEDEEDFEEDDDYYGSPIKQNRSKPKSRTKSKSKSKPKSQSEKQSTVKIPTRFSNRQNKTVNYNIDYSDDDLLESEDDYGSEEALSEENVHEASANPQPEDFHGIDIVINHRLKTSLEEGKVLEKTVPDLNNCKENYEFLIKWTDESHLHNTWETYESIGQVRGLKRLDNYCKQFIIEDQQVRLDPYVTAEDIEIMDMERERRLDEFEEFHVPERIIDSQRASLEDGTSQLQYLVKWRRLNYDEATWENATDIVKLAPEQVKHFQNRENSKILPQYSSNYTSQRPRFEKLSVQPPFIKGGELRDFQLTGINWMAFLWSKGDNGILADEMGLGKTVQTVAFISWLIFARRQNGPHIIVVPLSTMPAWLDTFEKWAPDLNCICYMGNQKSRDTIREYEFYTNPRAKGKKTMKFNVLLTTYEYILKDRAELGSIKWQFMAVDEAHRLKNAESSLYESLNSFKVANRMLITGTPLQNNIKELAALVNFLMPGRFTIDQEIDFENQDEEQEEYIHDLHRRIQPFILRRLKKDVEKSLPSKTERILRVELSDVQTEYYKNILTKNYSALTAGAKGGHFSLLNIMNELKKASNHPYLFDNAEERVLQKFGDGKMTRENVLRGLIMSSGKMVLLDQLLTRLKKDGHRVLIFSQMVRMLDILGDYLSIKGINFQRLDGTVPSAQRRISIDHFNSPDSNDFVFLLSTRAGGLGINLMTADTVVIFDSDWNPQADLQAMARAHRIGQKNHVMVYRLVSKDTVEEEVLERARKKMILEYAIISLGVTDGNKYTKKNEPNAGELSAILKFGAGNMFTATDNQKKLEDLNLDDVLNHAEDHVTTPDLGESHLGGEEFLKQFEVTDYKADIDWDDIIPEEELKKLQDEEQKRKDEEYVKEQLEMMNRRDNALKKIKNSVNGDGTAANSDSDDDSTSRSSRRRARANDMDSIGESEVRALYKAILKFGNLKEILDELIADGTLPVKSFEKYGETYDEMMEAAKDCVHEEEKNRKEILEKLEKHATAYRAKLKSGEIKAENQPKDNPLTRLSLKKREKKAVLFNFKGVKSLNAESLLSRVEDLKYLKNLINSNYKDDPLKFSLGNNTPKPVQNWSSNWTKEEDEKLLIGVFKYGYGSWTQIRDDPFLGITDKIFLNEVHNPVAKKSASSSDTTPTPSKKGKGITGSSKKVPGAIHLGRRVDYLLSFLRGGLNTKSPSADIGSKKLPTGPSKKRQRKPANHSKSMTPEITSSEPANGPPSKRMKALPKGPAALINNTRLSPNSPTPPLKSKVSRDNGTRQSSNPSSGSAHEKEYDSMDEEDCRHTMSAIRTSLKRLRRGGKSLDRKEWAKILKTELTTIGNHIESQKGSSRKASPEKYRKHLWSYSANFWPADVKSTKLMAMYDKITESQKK

For some assays here: Measured potencies and affinities stand elsewhere.

Sequence of Protein translocase subunit SecA (Escherichia coli (strain K12)) (P10408 whole entry): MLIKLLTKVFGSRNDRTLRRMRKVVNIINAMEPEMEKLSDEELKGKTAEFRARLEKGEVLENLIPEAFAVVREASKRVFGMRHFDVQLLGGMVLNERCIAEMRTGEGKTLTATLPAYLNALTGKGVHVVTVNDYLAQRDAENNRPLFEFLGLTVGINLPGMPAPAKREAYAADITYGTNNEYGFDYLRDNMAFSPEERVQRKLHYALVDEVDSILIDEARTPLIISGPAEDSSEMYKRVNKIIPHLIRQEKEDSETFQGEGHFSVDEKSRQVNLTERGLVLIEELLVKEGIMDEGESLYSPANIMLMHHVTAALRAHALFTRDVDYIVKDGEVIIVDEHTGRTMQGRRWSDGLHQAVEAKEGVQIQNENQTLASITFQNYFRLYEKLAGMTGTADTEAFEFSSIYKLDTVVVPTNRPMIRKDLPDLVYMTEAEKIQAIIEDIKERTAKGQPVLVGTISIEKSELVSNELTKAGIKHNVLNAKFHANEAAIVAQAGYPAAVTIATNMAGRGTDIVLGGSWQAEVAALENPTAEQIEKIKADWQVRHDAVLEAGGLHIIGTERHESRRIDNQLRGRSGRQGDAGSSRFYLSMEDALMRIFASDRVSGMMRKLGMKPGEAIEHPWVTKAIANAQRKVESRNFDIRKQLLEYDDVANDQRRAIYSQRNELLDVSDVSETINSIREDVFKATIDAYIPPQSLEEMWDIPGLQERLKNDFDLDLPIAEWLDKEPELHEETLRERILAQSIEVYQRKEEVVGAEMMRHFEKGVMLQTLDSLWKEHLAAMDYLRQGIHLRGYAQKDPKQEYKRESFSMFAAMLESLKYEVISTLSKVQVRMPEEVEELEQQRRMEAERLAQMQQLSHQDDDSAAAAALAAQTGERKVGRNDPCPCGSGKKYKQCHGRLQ
Sequence of Sialic acid-binding Ig-like lectin 9 (Homo sapiens) (Q9Y336 whole entry): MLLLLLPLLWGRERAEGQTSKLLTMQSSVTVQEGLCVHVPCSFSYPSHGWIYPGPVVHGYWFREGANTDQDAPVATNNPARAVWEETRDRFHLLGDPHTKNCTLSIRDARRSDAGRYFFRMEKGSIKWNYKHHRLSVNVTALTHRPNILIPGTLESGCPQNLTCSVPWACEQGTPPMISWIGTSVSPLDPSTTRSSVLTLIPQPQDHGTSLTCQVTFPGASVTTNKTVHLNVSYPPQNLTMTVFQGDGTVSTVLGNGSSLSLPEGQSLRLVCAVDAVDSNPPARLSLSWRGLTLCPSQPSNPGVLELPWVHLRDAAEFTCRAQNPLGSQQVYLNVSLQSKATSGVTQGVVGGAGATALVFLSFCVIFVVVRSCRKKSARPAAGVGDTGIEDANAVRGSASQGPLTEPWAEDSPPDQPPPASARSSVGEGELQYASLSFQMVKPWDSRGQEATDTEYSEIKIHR

Regarding `Cc1cc(NC(=O)CN2CCc3cnc(C)nc3C2)on1`, the Percent Effect in [1] was -3.81%; in assay [2] it was 5.26%; in [3] it was -27.9%; in assay [4], 2.68%; in assay [5], 7.75%; in assay [6], 1.8%. Moreover, the Percent Effect in [7] was 9.39%; in assay [8], -5.85%; in assay [9], 8.37%; in assay [10] it was 16.1%; in [11], -7.97%.

Take `CC(=O)Nc1nc(CN2CCCC2c2cnn(C)c2)cs1` (stereo not given): the Percent Effect in [1] is -7.62%; in assay [2], 20.2%; in [3] it was -9.48%; in [4] it was 17.6%; in assay [5], 9.54%; in [6], -6.46%. The Percent Effect in assay [7] is 6.31%; in [8], -5.41%; in assay [9], 7.39%; in assay [10] it was 21.5%; in [11], -5.9%.

Regarding `COc1cccc(CNCCc2cc(F)cc3c2OCOC3)c1`, the Percent Effect is -2.14% in assay [1]; 1.39% in assay [2]; -14.2% in assay [3]; 27% in [4]; 6.51% in assay [5]; 3.53% in [6]. For the same compound, the Percent Effect was 8.42% in assay [7]; 1.36% in assay [8]; 0% in [9]; 5.13% in [10]; -4.8% in assay [11].

For `Cc1ccoc1C(=O)N1CCO[C@H]2[C@H](OCC3CCOCC3)CC[C@@H]21`, the Percent Effect is -3.5% in assay [1]; 5.33% in assay [2]; -1.93% in assay [3]; 2.92% in assay [4]; 5.02% in assay [5]; -48.9% in assay [6]. Further, the Percent Effect in assay [7] was -0.513%; in assay [8] it was -9.79%; in [9], 2.08%; in [10], -5%; in assay [11], -3.9%.

For `CNS(=O)(=O)c1ccc(C(=O)NCCNc2ncccn2)cc1`, the Percent Effect is -3.65% in [1]; 10.5% in assay [2]; -2.1% in assay [3]; -1.6% in assay [4]; -2.52% in assay [5]; -1.08% in [6]. For the same compound, the Percent Effect is 7.36% in assay [7]; -4.68% in assay [8]; 6.4% in assay [9]; 23.5% in assay [10]; -3.3% in [11].

As for `CNC(=O)[C@@]12CCC3(CCN(C(C)=O)CC3)[C@@H]1CN(S(C)(=O)=O)C2`, the Percent Effect in [1] was -4.16%; in assay [2], 8.11%; in [3], -2.4%; in assay [4] it was -2.81%; in assay [5] it was -4.01%; in assay [6] it was 4.22%. The Percent Effect is -0.0858% in assay [7]; 1.1% in [8]; 5.38% in [9]; 6.17% in assay [10]; -3.18% in assay [11].

In the case of `CC(=O)N1CC[C@H]2OCC[C@@H](C(=O)N3CCCCO3)[C@@H]2C1`, the Percent Effect is -2.31% in assay [1]; 12% in [2]; -3.03% in assay [3]; 10.7% in assay [4]; -1.97% in [5]; -8.63% in assay [6]. Also, the Percent Effect in assay [7] was 15%; in assay [8] it was -4.45%; in assay [9], 4.23%; in assay [10], 12.8%; in [11] it was -7.82%.

`CCc1nc(CN(C(C)=O)C2CCN(CCc3cnn(C)c3)C2)no1` (stereo not given): the Percent Effect in assay [1] is -2.36%; in assay [2], 27.9%; in assay [3], -1.95%; in [4], -9.07%; in assay [5], -0.85%; in assay [6] it was 3.04%. In addition, the Percent Effect in [7] is 0.901%; in [8] it was 22.4%; in assay [9], -19.2%; in assay [10], 16.5%; in [11], -7.18%.

Consider `O=C(O)CC1CN(Cc2ccccc2)CCO1` (stereo not given), for which the Percent Effect in assay [1] was -6.06%; in assay [2] it was 5.41%; in assay [3], 5.19%; in assay [4], -3.59%; in assay [5] it was -5.27%; in assay [6] it was 2.08%. Moreover, the Percent Effect in [7] is 14.3%; in assay [8], 6.89%; in [9] it was 8.91%; in [10] it was 8.54%; in [11], -5.29%.

In the case of `CN(C(=O)NCCCN1CCCC1)C1CCN(c2ccccc2)C1=O` (stereo not given), the Percent Effect was 5.28% in [1]; 15.8% in assay [2]; 2.15% in [3]; -4.7% in [4]; -7.71% in [5]; 0.766% in assay [6]. The Percent Effect in [7] was 20.9%; in assay [8], 24.5%; in [9], 4.41%; in assay [10], 12.2%; in [11], -10.3%.
